# Data from the supplement of paper PMC6555819.
# Columns and labels:
# Assay in all cases: PBM binding z-score (relative to random genomic background probes); higher = stronger binding; sequences stand for … in GC…GCGATTGACAGCGTAGAATGAAGG
# [1] = system: FXR:RXRa (NR concentration 270 nM, RXRa partner concentration 90 nM)
# Outline: (§1)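 Custom Agilent 4×180K protein-binding microarrays carried double-stranded probes, each with a 34-nt variable region. These regions held direct-repeat seeds, single-nucleotide variants, half-site ablations and random human genomic background sequences. Ligand-free nuclear receptor dimers were incubated on the arrays for 1 h, antibodies against each partner (one per run) detected binding, and scanned fluorescence was regression-normalized. Binding z-scores take the random background probes as reference.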
# [2] = system: LXRa:RXRa (NR concentration 270 nM, RXRa partner concentration 90 nM)
# Outline: as §1
# [3] = system: LXRa homodimer (NR concentration 270 nM)
# Outline: as §1
# [4] = system: LXRb:RXRa (NR concentration 270 nM, RXRa partner concentration 90 nM)
# Outline: as §1
# [5] = system: LXRb homodimer (NR concentration 270 nM)
# Outline: as §1
# [6] = system: PPARa:RXRa (NR concentration 270 nM, RXRa partner concentration 90 nM)
# Outline: as §1
# [7] = system: PPARg:RXRa (NR concentration 180 nM, RXRa partner concentration 90 nM)
# Outline: as §1
# [8] = system: PPARg:RXRa 270nM:90nM, anti-RXR (NR concentration 270 nM, RXRa partner concentration 90 nM)
# Outline: as §1
# [9] = system: PPARg:RXRa 30nM:10nM, anti-RXR (NR concentration 30 nM, RXRa partner concentration 10 nM)
# Outline: as §1
# [10] = system: PPARg:RXRa 90nM:30nM, anti-RXR (NR concentration 90 nM, RXRa partner concentration 30 nM)
# Outline: as §1
# [11] = system: PPARg:RXRa DBDmut IVT, anti-RXR (DBD mutation: RXRa K156A/R161A, NR concentration 270 nM, RXRa partner concentration 90 nM)
# Outline: as §1
# [12] = system: PPARg:RXRa IVT, anti-PPARg (NR concentration 270 nM, RXRa partner concentration 90 nM)
# Outline: as §1
# [13] = system: PPARg DBDmut:RXRa IVT, anti-PPARg (DBD mutation: PPARg1 K132A/R137A, NR concentration 270 nM, RXRa partner concentration 90 nM)
# Outline: as §1
# [14] = system: PPARg DBDmut IVT, anti-PPARg (DBD mutation: PPARg1 K132A/R137A, NR concentration 270 nM)
# Outline: as §1
# [15] = system: PPARg homodimer (NR concentration 180 nM)
# Outline: as §1
# [16] = system: PXR:RXRa (NR concentration 270 nM, RXRa partner concentration 90 nM)
# Outline: as §1
# [17] = system: PXR homodimer (NR concentration 270 nM)
# Outline: as §1
# [18] = system: RARa:RXR (NR concentration 270 nM, RXRa partner concentration 90 nM)
# Outline: as §1
# [19] = system: RARa homodimer (NR concentration 270 nM)
# Outline: as §1
# [20] = system: RARb:RXRa (NR concentration 270 nM, RXRa partner concentration 90 nM)
# Outline: as §1
Sequence,PBM binding z-score [1],PBM binding z-score [2],PBM binding z-score [3],PBM binding z-score [4],PBM binding z-score [5],PBM binding z-score [6],PBM binding z-score [7],PBM binding z-score [8],PBM binding z-score [9],PBM binding z-score [10],PBM binding z-score [11],PBM binding z-score [12],PBM binding z-score [13],PBM binding z-score [14],PBM binding z-score [15],PBM binding z-score [16],PBM binding z-score [17],PBM binding z-score [18],PBM binding z-score [19],PBM binding z-score [20]
TTACCACGGTGAAAGGTCGTTGATGCACGCCTTG,1.82,1.94,0.347,1.79,-0.318,4.03,6.35,6.53,5.02,6.87,0.591,3.21,0.23,0.773,1.78,2.43,0.446,2.56,0.421,1.94
ACCTCTAGGTAAAAGTTCAGTGAATCCCGAGGAT,0.332,0.842,0.847,0.401,-0.0602,3.58,7.09,7.47,6.26,8.74,2.11,3.3,0.37,0.231,0.975,1.54,1.16,1.11,0.0645,2.08
TTGCCTAGGTCATGCGGGCCAGTATAGTGTCGGC,4.05,2.72,0.0559,1.52,-0.792,3.42,2.01,2.28,-0.182,1.06,1.47,2.82,0.433,-0.575,0.753,1.39,-0.692,2.31,-0.448,3.82
ACCTACGGGTCAACGAGGTTATAGCACGCGTATA,6.4,4.83,0.64,3.98,0.188,5.36,4.44,4.86,1.47,3.68,1.41,2.79,0.196,0.0693,3.53,5.22,3.27,5.3,0.837,4.05
TAGCCTAGGTCATTCAGGGGCCAGTGTAGAAAGC,4.78,3.98,0.7,3.06,1.08,3.66,1.53,2.43,0.00175,1.14,1.87,2.74,0.0729,-0.141,1.39,2.27,-0.259,3.32,-0.591,3.96
GCGAGTGGGGCAAAGCAGGTTACCATAAGGTTGG,0.592,0.51,-0.115,0.552,-0.338,1.36,0.889,1.12,-0.171,0.35,3.82,2.88,-0.867,-0.658,0.436,0.562,-0.254,0.873,0.0402,1
CGTCCAAGGTCAGAGAGGTCAGTAAATGCCGAGT,5.8,4.99,3.02,4.55,0.428,4.81,3.48,4.16,1.04,2.7,2.74,3.23,0.177,0.266,4.38,5.96,12,5.41,1.88,5.28
TCTTGTCGATCAGCAGGTTAAGAAAGCTGGCCAA,0.435,0.635,-0.135,0.381,0.00876,0.714,-0.663,1.47,2.63,1.91,1.61,0.358,-0.732,0.173,0.131,0.254,-0.436,0.75,-0.254,0.466
TCATATGGGTAAACAGGTGAAAGTCCGTAAGTTA,0.13,0.314,-0.0837,0.449,-0.731,1.85,2.04,2.98,2.52,2.89,4.06,3.99,0.27,0.486,0.322,0.505,0.00205,0.571,-0.0494,0.316
CCTAGTTGGTCAGGACGTCACACACCGGATATGA,-0.0966,0.0885,0.373,-0.0236,0.306,-0.286,0.962,0.0606,-0.177,0.147,0.48,0.458,0.41,0.0179,0.77,-0.123,0.484,-0.000234,1.44,0.721
TCGAGTAGGTTAGTCGAGGCATTCAGCCAACATA,0.165,-0.288,-0.432,-0.531,-1.3,0.172,-0.115,0.522,0.735,0.72,1.97,1.28,-0.938,-0.136,0.168,-0.24,-0.481,0.0963,-0.326,-0.133
TCGAGTAGGTTACCAATGCGGCATTCAGCTTTCT,0.106,0.532,-0.94,0.215,-0.704,0.883,0.206,1.1,1.23,1.24,3.59,2.67,-0.407,-1.16,-0.385,-0.209,-1.01,-0.26,-0.774,0.646
CAGCCTCGGTCAGGGCCAGTATAGGAGGAACGTT,-0.344,-0.223,-0.491,-0.601,-1.46,-0.701,-0.243,-1.13,-1.22,-1.45,-0.887,-0.552,-1.14,-2.31,-0.745,-0.881,-0.661,-0.746,-0.656,2.01
CGTCCAAGGTCAGCAGGTTAGTGAAAGCGACGTG,4.92,3.23,-0.206,2.36,-0.346,4.15,2.77,3.33,0.363,1.88,2.23,2.41,-0.261,-0.686,3.19,2.75,0.49,3.24,0.634,4.85
